SW480 rereplic: induces DNA re-replication in SW480 colon adenocarcinoma cells. SW480 DNA re-replication, Hoechst DNA content imaging, 48 h. Potency, µM (doses to about 46.1 µM), hits mostly activators. 340,000 compounds, 1.8% hits. AID 624297; note: nearly all actives have a fitted effect of over 55% in size
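First, 250 cells per well were seeded. Next, compound or vehicle (23 nL) was pinned in, plates sat 48 hr at 37 C. Finally Hoechst was added for 40 min before fluorescence scanning.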
KB-3-1 cytotox: KB-3-1 parental cell cytotoxicity. KB-3-1 viability, CellTiter-Glo ATP luminescence, 72 h. Potency, µM (doses to about 46.1 µM), hits mostly cytotoxic. 400,000 compounds, 1.4% hits. AID 1347075; note: nearly all actives have a fitted effect of over 60% in size
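Multi-concentration cytotoxicity screen in KB-3-1 cells grown in DMEM lacking phenol red with 10% FBS. After 72 h at 37 °C with compound, ATP-dependent luminescence was recorded.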
HT1080 IDH1KD tx: HT-1080 IDH1 knockdown cell toxicity (counter line) | 360,000 compounds, 2% hits | AID 686971 | HT-1080 IDH1 knockdown viability, ATP luminescence, 48 h | Potency, µM (doses to about 46.1 µM), hits mostly cytotoxic
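Viability of IDH1-knockdown HT-1080 fibrosarcoma cells was assessed by CellTiter-Glo after 48 h at 37 °C with titrated compound; concentration-effect curves were classified by fit quality and response size.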
HT1080-NT tox: kills 2HG-producing HT-1080-NT fibrosarcoma cells; HT-1080-NT fibrosarcoma viability, CellTiter-Glo ATP luminescence, 48 h; Potency, µM (doses to about 46.1 µM), usual class: cytotoxic; 360,000 compounds, 1.6% hits; AID 686970;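 note: NT is the 2HG producing partner of a matched IDH1 knockdown line; nearly all actives have a fitted effect of over 55% in size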
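Read-out is CellTiter-Glo luminescence after 10 minutes at room temperature, following 48 hours' compound treatment of HT-1080-NT cells (750 cells/well, RPMI, 5% FBS, 37 degrees C).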
MCF10A rerep: inducers of DNA re-replication in MCF 10A breast cells; MCF 10A DNA re-replication, Hoechst nuclear intensity, 48 h; Potency, µM (highest dose often 46.1 µM), usual class: activators; 350,000 compounds, 2.9% hits; AID 624296; note: nearly all actives have a fitted effect of over 50% in size
KB-V1 cytotox: kills drug-selected multidrug resistant KB-V1 cells; 400,000 compounds, 3.4% hits; Potency, µM (highest dose often 46.1 µM), most hits filed as cytotoxic; KB-V1 MDR cells viability, CellTiter-Glo, 72 h; AID 1347076; note: nearly all actives have a fitted effect of over 60% in size
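Potencies derive from concentration-effect curves fitted to normalized luminescence (CellTiter-Glo) of KB-V1 cells treated for 72 h at 37 degrees C in phenol-red-free DMEM containing 10% FBS.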
A number is an active result; – = inactive; ? = inconclusive; · = not tested or not shown; [ ] = dose if it differs, or a comment. Rows were chosen to be rich in hits. Some 7.9% of all compounds tested hit in one or more screens of this group. Calls come from the whole dose curve; as a rule, active = well fitted curve in the direction sought with a large enough effect; inconclusive = small, poorly fitted or top-dose-only effect, or another doubt; inactive = no such curve, though single readings can be large; an effect the other way counts as inactive or inconclusive.

SMILES	SW480 rereplic	KB-3-1 cytotox	HT1080 IDH1KD tx	HT1080-NT tox	MCF10A rerep	KB-V1 cytotox
Cn1c(C=O)c(C#Cc2ccccc2)c2ccccc21	?	?	–	–	8.2µM	–
Cc1ccccc1OCC(=O)N/N=C/c1cccc(Oc2ccc([N+](=O)[O-])cc2[N+](=O)[O-])c1	?	?	–	–	–	?
CCOC(=O)C1(CCOc2ccccc2)CCN(Cc2cc(OC)c3c(c2)OCO3)CC1	?	?	18.4µM	18.4µM	?	–
O=C(Nc1ccc(Br)cc1)c1cccn1-c1ncc(C(F)(F)F)cc1Cl	–	–	11µM	?	?	–
CCc1noc(C)c1C(=O)N1CC(C)SC1=Nc1ccc(Cl)cc1 (centres undefined)	–	–	–	–	–	16.4µM
COc1cccc2sc(NC(=O)c3ccc(Br)s3)nc12	–	–	?	?	–	–
COc1cc(C)nc(OCCNC(=O)COc2ccc(Cl)cc2C)n1	–[9.22 µM]	–	–	–	–	–
NS(=O)(=O)c1ccc(N2N=C(c3ccccc3)CC2c2cccc(Cl)c2)cc1 (centres undefined)	3.7µM	–	?	?	?	–
CCCC1=Nc2cc(C(=O)NCc3ccc(OC)cc3)ccc2Sc2ccc(C)cc21	·	–	·	·	·	?
CCN1C/C(=C/c2ccc(N3CCOCC3)cc2)C(=O)/C(=C/c2ccc(N3CCOCC3)cc2)C1	16.4µM	?	20.6µM	?	23.1µM	18.4µM
Cc1cccc2sc(NC(=O)C3CC3)nc12	–	–	–	–	?	–
CCC/C(C)=N/NC(=O)c1ccccc1O	–	–	–	–	–	–
CC1(C(=O)NS(=O)(=O)c2cccc(OC(F)F)c2)CCN1C(=O)CC(c1ccccc1)c1ccccc1 (centres undefined)	·	–	–	–	·	–
Cc1onc(-c2c(F)cccc2Cl)c1C(=O)NC(=S)NC1CCS(=O)(=O)C1 (centres undefined)	–	–	–	–	–	23µM
COc1cc(/C=C(\C#N)c2ccccn2)ccc1OCc1ccccc1Cl	–	–	–	–	?	10µM
Cc1nc2ccccc2c(=O)n1Cc1ccco1	–	–	–	–	–	–
COc1ccc(CN2CC[C@H]3C=CC[C@@H](C(=O)Nc4ccc(Cl)cc4Cl)[C@H]3C2=O)cc1OC	·	–	·	·	·	?
N#CC(c1ccccc1)N(CCCCl)C(=O)c1ccccc1 (centres undefined)	14.6µM	–	–	–	?	–
COc1ccc(C(=O)c2ccc(Cl)cc2)c2ccccc12	?	?	–	–	9.2µM	?
CC(=O)Nc1cc(-c2cccc(F)c2)cn2c(-c3ccc(F)c(Cl)c3)cnc12	·	–	?	?	·	?
O=C1OCCN1C(=O)[C@H]1[C@H](c2ccc(F)cc2)C(c2cccc(Cl)c2)=NN1c1ccc(Br)cc1	1.3µM	?	?	–	?	–
Cc1cc(C)nc(NS(=O)(=O)c2ccc(NC(=O)COc3ccccc3F)cc2)n1	–	–	–	–	–	–
N#CC(C#N)=NNc1ccc2cn[nH]c2c1	·	–	20.6µM	20.6µM	·	–
COCC(=O)N1CCC(Oc2ccc(C(=O)NCCCC3CCCC3)cc2)CC1	–	?	–	–	–	9.2µM
O=S1(=O)CC(N2CCN(c3ncccn3)CC2)CN1Cc1ccc(F)cc1 (centres undefined)	·	–	–	–	·	–
SMILES	SW480 rereplic	KB-3-1 cytotox	HT1080 IDH1KD tx	HT1080-NT tox	MCF10A rerep	KB-V1 cytotox
CC(C)NC(=O)CN1C(=O)c2cccnc2Sc2ccccc21	·	–	·	·	·	–
COc1cc(C(=O)NC(=S)Nc2ccc(Cl)cn2)cc(OC)c1OC	18µM	–	–	–	?	?
COc1cc(NC(C(=O)Nc2cccc(C(C)=O)c2)c2ccccc2)cc(OC)c1OC (centres undefined)	–	?	–	–	–	4.6µM
CC(=O)N(C)c1ccc(/C=C2\C=Cc3ccccc32)cc1	·	–	·	·	·	–
CCCN(C(=O)c1cc2c(Cl)nc3ccccc3c2s1)c1cccc(C)c1	·	–	·	·	·	–
CN1CCN(C2=C(NS(=O)(=O)c3cccs3)C(=O)c3ccccc3C2=O)CC1	?	?	?	?	–	?

Screening data as filed in PubChem.
